Test results as given in PubChem BioAssay (NCATS).
Records with an inconclusive call do not appear. Calls of active or inactive are those of the source. Unless noted, calls follow the shape of the dose curve; as a rule, active = well fitted curve in the direction sought with a large enough effect; inconclusive = small, poorly fitted or top-dose-only effect, or another doubt; inactive = no such curve, though single readings can be large; an effect the other way counts as inactive or inconclusive.

How the values were obtained:
[1] = Quantitative high throughput screen for delayed death inhibitors of the malarial parasite plastid, 48 hour incubation (AID 488752); also: % is scaled to controls: 0 for no effect and ±100 for the full control effect; nearly all actives have a fitted effect of over 65% in size
Procedure, shortened: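 Erythrocytes infected with P. falciparum carrying an integrated firefly luciferase reporter (2% hematocrit, 0.1% parasitemia final) were exposed to compounds in RPMI 1640/0.5% Albumax for 48 h at 37 C, 5% CO2. Growth inhibition was scored as reduced luminescence.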

[2] = target: Thioredoxin reductase 1, cytoplasmic (Rattus norvegicus) (UniProt O89049); assay: qHTS Assay for Substrates of Mammalian Selenoprotein Thioredoxin Reductase 1 (TrxR1) (AID 488772);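 also: NADPH fluorescence in the first read after selenite addition and not the 8 min delta; series mostly up to about 57 µM; 0% is about no effect; a drop in NADPH fluorescence below the no-compound background marks a TrxR1 substrate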
Procedure, shortened: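 Quantitative HTS in Tris-HCl buffer at pH 7.5 with EDTA and Tween-20, using rat TrxR1, 400 uM NADPH and 400 uM selenite (final). A fall in initial NADPH fluorescence relative to background marked substrate behaviour.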

[3] = target: M-phase phosphoprotein 8 (Homo sapiens) (UniProt Q99549); assay: qHTS Validation Assay for Inhibitors for MPP8 Chromodomain Interactions with Methylated Histone Tails (AID 488949);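 also: AlphaScreen signal from MPP8 chromodomain bound to biotinylated H3K9me3 peptide; top concentration of the series differs between compounds; % is scaled to controls: 0 for no effect and ±100 for the full control effect; nearly all actives have a fitted effect of over 55% in size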
Procedure, shortened: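 Disruption of the preformed MPP8–trimethyl-H3K9 peptide complex (both 50 nM, 30 min, RT) is measured after 30 min compound exposure, using AlphaScreen proximity beads; aurintricarboxylic acid titration serves as plate control.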

[4] = target: Chromobox protein homolog 1 (Homo sapiens) (UniProt P83916); assay: qHTS Validation Assay for Inhibitors of HP1-beta Chromodomain Interactions with Methylated Histone Tails (AID 488953);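 also: loss of AlphaScreen luminescence from HP1-beta binding biotinylated H3K9me3 peptide; series mostly up to about 110 µM; % is scaled to controls: 0 for no effect and ±100 for the full control effect; nearly all actives have a fitted effect of over 50% in size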
Procedure, shortened: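 HP1-beta (50 nM) was preincubated 30 min at room temperature with biotinylated H3(1-18)K9me3 peptide (50 nM) in PBS pH 7.4, 0.01% Tween-20, then with compounds 30 min. AlphaScreen signal was read after streptavidin donor/nickel chelate acceptor beads (10 ug/mL final).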

[5] = target: Methanococcus maripaludis chaperonin (MmCpn) (UniProt Q6LX38); assay: High-Throughput Screening for Modulators of Cytosolic Chaperonin Activity: MmCpn Primary Screen (AID 488978); also: potency is read from the fitted curve at half-maximal effect
Procedure, shortened: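 Measures ATPase turnover of the M. maripaludis chaperonin (50 nM final) against 30 uM ATP over 10 min at 37C, with compound added 5 min beforehand at room temperature. ADP is quantified by HTRF immunodetection.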

[6] = target: Transient receptor potential cation channel subfamily V member 1 (Homo sapiens) (UniProt Q8NER1); assay: HTS Assay for Compounds that Act as Enhancers of the Vanilloid Receptor 1 (AID 488979); also: 0% is about no effect
Procedure, shortened: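 TRPV1-expressing cells loaded with Fluo-8 calcium dye; compounds added and calcium influx read kinetically for 3 min (agonist phase), then capsaicin at EC20 added and read 2 min more for enhancement. Fluorescence ex 480/em 520 nm.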

[7] = target: D(1A) dopamine receptor (Homo sapiens) (UniProt P21728); assay: HTS Assay for Allosteric Agonists of the Human D1 Dopamine Receptor: Primary Screen for Agonists (AID 488981); also: 0% is about no effect
Procedure, shortened: (§1)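 Tetracycline-induced HEK293 T-REx cells force-coupled to calcium signalling were incubated overnight at 30 C and dye-loaded at room temperature. Calcium flux over 180 s after compound addition flagged agonists; a further 180 s read after EC20 dopamine flagged potentiators.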

[8] = target: D(1A) dopamine receptor (Homo sapiens) (UniProt P21728); assay: HTS Assay for Allosteric Agonists of the Human D1 Dopamine Receptor: Primary Screen for Potentiators (AID 488982); also: 0% is about no effect
Procedure, shortened: as §1

[9] = target: D(1A) dopamine receptor (Homo sapiens) (UniProt P21728); assay: HTS Assay for Allosteric Agonists of the Human D1 Dopamine Receptor: Primary Screen for Antagonists (AID 488983);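 also: calcium flux response to an EC80 dopamine challenge measured with no-wash dye; % is scaled to controls: 0 for no effect and ±100 for the full control effect; nearly all actives have a fitted effect of over 65% in size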
Procedure, shortened: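 Tetracycline-induced HEK293 T-REx cells expressing force-coupled D1 were plated overnight at 30 C, dye-loaded for calcium, and read kinetically. Compounds were pinned in, then an EC80 dopamine challenge followed after 180 s to reveal antagonism.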

[10] = Validation screen for small molecules that induce genotoxicity in human embryonic kidney (HEK293T) cells expressing luciferase-tagged ELG1 (AID 493106); also: 0% is about no effect
Procedure, shortened: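 HEK293T cells expressing luciferase-tagged ELG1 were exposed to compound or DMSO vehicle for 16 hr at 37 °C, 5% CO2. Genotoxic stress raises ELG1 levels, so increased luciferase signal after ONE-Glo addition and 30 min at room temperature marks hits.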

[11] = target: ATPase family AAA domain-containing protein 5 (Homo sapiens) (UniProt Q96QE3); assay: Validation screen for small molecules that inhibit ELG1-dependent DNA repair in human embryonic kidney (HEK293T) cells expressing luciferase-tagged ELG1 (AID 493107);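 also: cells co-treated with the DNA-damaging agent 5-fluorouridine alongside compound; series mostly up to about 46 µM; % is scaled to controls: 0 for no effect and ±100 for the full control effect; inhibitors lower the ELG1-luciferase luminescence signal; nearly all actives have a fitted effect of over 70% in size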
Procedure, shortened: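 HEK293T cells expressing luciferase-tagged ELG1 were co-treated with 5-fluorouridine and compound or DMSO for 16 hr at 37 °C, 5% CO2. Luciferase activity was then read with ONE-Glo after 30 min at room temperature; suppressed signal indicates blocked ELG1 function.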

[12] = target: Thyrotropin-releasing hormone receptor (Homo sapiens) (UniProt P34981); assay: qHTS for Small Molecule Agonists and Allosteric Enhancers of Human TRH Receptor: Validation Screen for Agonists (AID 493127;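 active = calcium activation more than 3 SD above the typical response in the agonist read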;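 also: intracellular calcium rise by fluo-8 fluorescence before TRH EC20 addition; 0% is about no effect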); settings: TRH receptor agonist cell assay; at 2 µM; stronger effect = higher value
Procedure, shortened: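 TRHR-expressing cells were plated overnight in serum-containing medium, then loaded with fluo-8 calcium dye at room temperature for 30 min–1.5 h. After a 10 s baseline, compound was pin-transferred and calcium fluorescence (ex 480/em 530) read kinetically for agonist response.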

[13] = Validation screen for small molecules that induce DNA re-replication in SW480 colon adenocarcinoma cells (AID 504364); also: 0% is about no effect
Procedure, shortened: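 SW480 cells seeded at 250 per well were exposed to compound or DMSO for 48 hr at 37 C, 5% CO2, then stained with Hoechst for 40 min. DNA content per nucleus was imaged (405 nm ex, 500-530 nm em).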

[14] = target: Thyrotropin receptor (Homo sapiens) (UniProt P16473); assay: qHTS Assay for Antagonists of the Thyroid Stimulating Hormone Receptor (AID 488980); also: series mostly up to about 58 µM; 0% is about no effect
Procedure, shortened: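 Cells expressing human TSHR (HEK293) are dispensed in HBSS/HEPES containing 70 uM RO 20-1724, compound is added, then TSH at EC80 (4 nM final). Antibody in lysis buffer follows, 30 minutes at room temperature before HTRF detection.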

[15] = Nrf2 qHTS screen for inhibitors: Validation (AID 493153; active = well fitted inhibition curve with a large enough effect in the main read-out, with a control signal flat, not every such curve was filed as active); settings: Potency: luciferase luminescence; viability change: measured here: cytotoxicity max response
Procedure, shortened: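 A549 cells carrying an ARE-driven firefly luciferase reporter, in 5% FBS OPTI-MEM, were treated with compounds in concentration-response for 18-24 h at 37°C. Viability was read by CellTiter-Fluor fluorescence, then Nrf2 activity by luciferase luminescence.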

[16] = qHTS for Inhibitors of Cell Surface uPA Generation: Validation Assay (AID 493164);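 also: RAW 264.7 macrophage cells exposed to compound for 18 h; 0% is about no effect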
Procedure, shortened: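 RAW 264.7, 4000 cells/well, o/n plating; cpd 7-pt 1:5 dilution 2.45 nM–38.3 uM final; 18 h, 37 C/5% CO2; ATP-Lite, 5 s luminescence exposure.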

[17] = target: Flap endonuclease 1 (Homo sapiens) (UniProt P39748); assay: qHTS Validation Assay for the Inhibitors of Human Flap endonuclease 1 (FEN1) (AID 488816); also: % is scaled to controls: 0 for no effect and ±100 for the full control effect
Procedure, shortened: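 FEN1, dispensed as a 10 nM reagent, was preincubated with pin-transferred compounds for 15 min at room temperature before substrate was added (50 nM final). Plates were read at 0 and 15 min, and a four-parameter Hill equation was fitted to the concentration-response data.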

[18] = target: ATP-dependent 6-phosphofructokinase (Trypanosoma brucei brucei) (UniProt O15648); assay: qHTS Assay to Find Inhibitors of T. brucei phosphofructokinase: hit validation (AID 492961);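 also: luminescence reports ADP formed as PFK phosphorylates fructose-6-phosphate with ATP; series mostly up to about 51 µM; % is scaled to controls: 0 for no effect and ±100 for the full control effect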
Procedure, shortened: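 PFK 1.25 nM, F6P 0.5 mM, ATP 0.1 mM, MgCl2 5 mM, 0.1 M TEA pH 8.0, Tween20 0.01%, BSA 0.1%; 45 min RT. ADP-Glo two-step detection, luminescence. qHTS titration; curve fitting with curve-class categorization.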

Transient receptor potential cation channel subfamily V member 1 (Homo sapiens), sequence (Q8NER1 whole entry, looked up): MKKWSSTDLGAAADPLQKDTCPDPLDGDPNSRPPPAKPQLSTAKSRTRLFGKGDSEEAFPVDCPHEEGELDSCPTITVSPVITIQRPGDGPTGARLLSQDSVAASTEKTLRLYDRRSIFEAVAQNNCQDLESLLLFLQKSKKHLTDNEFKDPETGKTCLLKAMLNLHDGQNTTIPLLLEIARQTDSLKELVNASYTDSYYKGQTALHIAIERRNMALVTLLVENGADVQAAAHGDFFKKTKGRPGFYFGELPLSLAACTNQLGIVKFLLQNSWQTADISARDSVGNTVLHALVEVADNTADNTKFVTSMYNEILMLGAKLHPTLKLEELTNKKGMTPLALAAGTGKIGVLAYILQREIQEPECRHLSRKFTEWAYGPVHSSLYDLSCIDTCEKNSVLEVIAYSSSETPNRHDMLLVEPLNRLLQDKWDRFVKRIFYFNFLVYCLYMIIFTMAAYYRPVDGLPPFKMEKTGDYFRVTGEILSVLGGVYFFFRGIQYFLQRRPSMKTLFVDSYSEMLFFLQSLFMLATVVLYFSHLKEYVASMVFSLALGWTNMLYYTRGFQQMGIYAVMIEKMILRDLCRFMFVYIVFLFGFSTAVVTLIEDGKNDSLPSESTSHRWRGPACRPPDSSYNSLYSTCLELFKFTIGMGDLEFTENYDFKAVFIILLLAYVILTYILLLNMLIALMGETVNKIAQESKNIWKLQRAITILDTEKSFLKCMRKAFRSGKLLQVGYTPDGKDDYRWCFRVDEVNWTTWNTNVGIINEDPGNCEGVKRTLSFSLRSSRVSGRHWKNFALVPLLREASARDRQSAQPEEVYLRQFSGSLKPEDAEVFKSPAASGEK
Thyrotropin-releasing hormone receptor (Homo sapiens), sequence (P34981 whole entry, looked up): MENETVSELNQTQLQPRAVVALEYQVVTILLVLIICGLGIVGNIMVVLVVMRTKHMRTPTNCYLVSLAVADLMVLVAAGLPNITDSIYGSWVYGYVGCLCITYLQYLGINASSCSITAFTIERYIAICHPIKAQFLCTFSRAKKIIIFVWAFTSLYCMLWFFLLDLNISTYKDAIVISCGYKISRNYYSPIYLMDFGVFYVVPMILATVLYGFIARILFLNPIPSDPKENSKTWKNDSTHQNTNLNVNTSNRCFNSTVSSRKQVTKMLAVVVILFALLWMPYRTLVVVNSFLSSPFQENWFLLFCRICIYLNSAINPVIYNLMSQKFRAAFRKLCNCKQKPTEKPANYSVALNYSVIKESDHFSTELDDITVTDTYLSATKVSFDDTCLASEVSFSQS
Flap endonuclease 1 (Homo sapiens), sequence (P39748 whole entry, looked up): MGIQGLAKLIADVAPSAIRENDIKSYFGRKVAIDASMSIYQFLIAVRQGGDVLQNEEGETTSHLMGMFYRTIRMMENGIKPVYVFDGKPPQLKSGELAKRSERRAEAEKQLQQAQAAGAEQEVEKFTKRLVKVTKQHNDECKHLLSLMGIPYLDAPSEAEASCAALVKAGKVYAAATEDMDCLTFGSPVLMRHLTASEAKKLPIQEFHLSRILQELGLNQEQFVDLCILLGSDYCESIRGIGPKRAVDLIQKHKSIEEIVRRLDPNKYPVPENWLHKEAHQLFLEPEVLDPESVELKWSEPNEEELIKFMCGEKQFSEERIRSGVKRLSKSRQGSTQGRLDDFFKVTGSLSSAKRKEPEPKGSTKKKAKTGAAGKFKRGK
D(1A) dopamine receptor (Homo sapiens), sequence (P21728 whole entry, looked up): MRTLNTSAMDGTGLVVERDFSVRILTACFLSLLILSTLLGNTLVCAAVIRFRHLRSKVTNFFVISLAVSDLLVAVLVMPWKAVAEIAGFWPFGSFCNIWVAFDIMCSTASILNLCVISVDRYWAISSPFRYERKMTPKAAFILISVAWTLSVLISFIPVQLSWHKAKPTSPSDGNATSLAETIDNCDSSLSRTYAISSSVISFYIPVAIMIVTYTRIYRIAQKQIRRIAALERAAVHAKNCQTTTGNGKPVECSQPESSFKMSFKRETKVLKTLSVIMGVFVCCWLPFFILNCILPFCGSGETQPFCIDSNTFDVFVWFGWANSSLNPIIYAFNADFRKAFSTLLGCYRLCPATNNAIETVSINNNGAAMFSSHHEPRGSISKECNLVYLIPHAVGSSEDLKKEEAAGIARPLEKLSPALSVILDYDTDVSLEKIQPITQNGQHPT
ATP-dependent 6-phosphofructokinase (Trypanosoma brucei brucei), sequence (O15648 whole entry, looked up): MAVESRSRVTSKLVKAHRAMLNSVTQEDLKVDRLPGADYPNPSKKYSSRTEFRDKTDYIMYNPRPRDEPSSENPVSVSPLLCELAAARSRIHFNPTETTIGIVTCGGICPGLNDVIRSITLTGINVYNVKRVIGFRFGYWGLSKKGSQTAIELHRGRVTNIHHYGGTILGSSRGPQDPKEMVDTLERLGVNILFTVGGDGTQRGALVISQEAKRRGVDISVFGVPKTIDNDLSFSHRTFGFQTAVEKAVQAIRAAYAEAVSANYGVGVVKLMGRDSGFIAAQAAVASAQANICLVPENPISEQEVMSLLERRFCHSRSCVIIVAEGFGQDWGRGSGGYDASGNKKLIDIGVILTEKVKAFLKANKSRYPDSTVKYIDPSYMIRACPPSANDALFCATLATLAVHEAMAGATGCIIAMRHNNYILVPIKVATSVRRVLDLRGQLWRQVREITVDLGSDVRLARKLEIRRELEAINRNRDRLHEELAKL
ATPase family AAA domain-containing protein 5 (Homo sapiens), sequence (Q96QE3 whole entry, looked up, the tested form may be a part): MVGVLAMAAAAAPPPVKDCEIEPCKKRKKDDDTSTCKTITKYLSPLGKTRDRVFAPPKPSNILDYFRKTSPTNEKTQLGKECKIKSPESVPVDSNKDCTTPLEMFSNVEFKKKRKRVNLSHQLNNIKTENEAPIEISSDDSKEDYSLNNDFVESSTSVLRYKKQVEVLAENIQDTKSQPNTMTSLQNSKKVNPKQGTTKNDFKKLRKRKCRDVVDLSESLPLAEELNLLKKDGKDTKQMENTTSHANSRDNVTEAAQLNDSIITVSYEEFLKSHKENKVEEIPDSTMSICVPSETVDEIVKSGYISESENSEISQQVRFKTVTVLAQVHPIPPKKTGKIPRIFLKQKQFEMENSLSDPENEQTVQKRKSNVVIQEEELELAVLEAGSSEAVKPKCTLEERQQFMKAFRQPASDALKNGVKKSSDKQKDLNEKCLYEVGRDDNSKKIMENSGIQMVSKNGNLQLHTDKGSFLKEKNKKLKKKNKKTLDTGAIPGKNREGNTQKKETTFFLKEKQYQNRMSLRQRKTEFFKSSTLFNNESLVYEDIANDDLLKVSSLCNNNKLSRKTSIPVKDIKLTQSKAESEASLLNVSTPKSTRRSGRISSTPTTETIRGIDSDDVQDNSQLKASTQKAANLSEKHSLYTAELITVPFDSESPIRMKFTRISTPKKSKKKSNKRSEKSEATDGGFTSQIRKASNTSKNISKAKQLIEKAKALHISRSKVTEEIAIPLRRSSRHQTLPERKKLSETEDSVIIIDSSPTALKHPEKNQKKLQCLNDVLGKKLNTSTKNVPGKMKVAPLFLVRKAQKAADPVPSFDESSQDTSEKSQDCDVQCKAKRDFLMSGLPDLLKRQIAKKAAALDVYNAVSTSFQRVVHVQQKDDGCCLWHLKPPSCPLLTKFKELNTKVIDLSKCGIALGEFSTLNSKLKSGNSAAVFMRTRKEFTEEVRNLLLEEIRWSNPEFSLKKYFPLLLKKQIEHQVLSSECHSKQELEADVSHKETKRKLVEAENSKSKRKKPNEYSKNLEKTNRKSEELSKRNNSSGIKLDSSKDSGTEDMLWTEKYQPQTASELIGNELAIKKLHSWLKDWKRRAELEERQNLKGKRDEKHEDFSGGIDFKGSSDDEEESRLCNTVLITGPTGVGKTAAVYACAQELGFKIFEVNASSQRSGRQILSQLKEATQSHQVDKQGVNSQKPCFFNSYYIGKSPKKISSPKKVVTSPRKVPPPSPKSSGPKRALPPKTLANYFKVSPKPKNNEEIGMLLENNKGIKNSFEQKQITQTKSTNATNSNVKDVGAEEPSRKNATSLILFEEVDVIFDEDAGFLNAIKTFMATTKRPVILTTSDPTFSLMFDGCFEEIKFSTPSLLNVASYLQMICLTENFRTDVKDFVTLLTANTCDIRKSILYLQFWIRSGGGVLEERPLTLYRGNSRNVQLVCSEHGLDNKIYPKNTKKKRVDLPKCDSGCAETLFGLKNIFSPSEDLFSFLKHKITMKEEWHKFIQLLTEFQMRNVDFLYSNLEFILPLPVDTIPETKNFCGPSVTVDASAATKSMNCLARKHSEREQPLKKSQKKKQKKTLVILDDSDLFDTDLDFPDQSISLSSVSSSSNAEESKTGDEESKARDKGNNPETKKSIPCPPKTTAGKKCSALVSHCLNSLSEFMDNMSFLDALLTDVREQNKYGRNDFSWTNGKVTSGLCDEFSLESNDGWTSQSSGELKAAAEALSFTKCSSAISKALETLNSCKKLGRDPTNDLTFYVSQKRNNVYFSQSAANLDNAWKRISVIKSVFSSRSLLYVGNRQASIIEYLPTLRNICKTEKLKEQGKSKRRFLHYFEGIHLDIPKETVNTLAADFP
Methanococcus maripaludis chaperonin (MmCpn), sequence (Q6LX38 1-543): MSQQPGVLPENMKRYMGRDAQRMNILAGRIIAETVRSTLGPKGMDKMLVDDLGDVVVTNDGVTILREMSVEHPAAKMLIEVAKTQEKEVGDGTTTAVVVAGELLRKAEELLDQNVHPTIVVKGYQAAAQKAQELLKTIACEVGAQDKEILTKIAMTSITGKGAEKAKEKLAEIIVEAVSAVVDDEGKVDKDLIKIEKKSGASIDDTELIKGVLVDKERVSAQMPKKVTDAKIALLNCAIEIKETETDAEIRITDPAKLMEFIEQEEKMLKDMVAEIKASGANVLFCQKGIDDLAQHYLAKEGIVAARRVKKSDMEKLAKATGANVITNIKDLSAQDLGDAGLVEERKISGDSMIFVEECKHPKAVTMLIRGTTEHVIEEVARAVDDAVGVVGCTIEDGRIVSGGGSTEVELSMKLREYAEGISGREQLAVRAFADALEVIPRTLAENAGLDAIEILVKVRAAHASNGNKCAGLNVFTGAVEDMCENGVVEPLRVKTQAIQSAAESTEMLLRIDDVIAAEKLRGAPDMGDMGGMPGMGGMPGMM

NC(=O)c1ncn([C@@H]2O[C@H](CO)[C@@H](O)[C@H]2O)n1
inactive: Potency [1] | outcome [2] | Potency [3] | Potency [4] | Potency [5] | outcome [6] | Potency [7] | outcome [8] | Potency [9] | Potency [10] | outcome [11] | activation [12] 0.875% | outcome [13]

CNCC(O)c1ccc(O)c(O)c1 (stereo not drawn)
1.42%: viability change [15]
inactive: Potency [1] | outcome [2] | Potency [3] | Potency [4] | Potency [5] | outcome [6] | outcome [14] | outcome [8] | Potency [10] | outcome [11] | activation [12] 0.938% | Potency [15] | outcome [16] | outcome [13]

CNC(=O)Oc1ccc2c(c1)[C@]1(C)CCN(C)[C@@H]1N2C
11.7%: viability change [15]
inactive: Potency [1] | outcome [2] | Potency [17] | Potency [4] | Potency [5] | outcome [6] | outcome [14] | Potency [7] | outcome [8] | Potency [9] | Potency [18] | Potency [10] | outcome [11] | activation [12] 1% | Potency [15] | outcome [16] | outcome [13]

C#CCN(C)Cc1ccccc1
1.01%: viability change [15]
inactive: Potency [1] | outcome [2] | Potency [17] | Potency [3] | Potency [4] | Potency [5] | outcome [14] | Potency [7] | outcome [8] | Potency [9] | Potency [18] | Potency [10] | outcome [11] | activation [12] 0.562% | Potency [15] | outcome [16] | outcome [13]

C=Cc1c(C)c2cc3[nH]c(cc4nc(cc5nc(cc1[nH]2)C(C)=C5CCC(=O)O)C(CCC(=O)O)=C4C)c(C)c3C=C
active: Potency [5] 31.6 µM
inactive: Potency [1] | outcome [2] | Potency [17] | Potency [3] | Potency [4] | outcome [6] | outcome [14] | Potency [7] | outcome [8] | Potency [9] | Potency [18] | Potency [10] | outcome [11] | activation [12] 0.125% | outcome [16] | outcome [13]

CCN(CC)CCNC(=O)c1cc(Cl)c(N)cc1OC
inactive: Potency [1] | outcome [2] | Potency [17] | Potency [3] | Potency [4] | Potency [5] | outcome [6] | outcome [14] | Potency [7] | outcome [8] | Potency [10] | outcome [11] | activation [12] 1.31% | Potency [15] | outcome [16] | outcome [13]
-1.22%: viability change [15]
